The record followed here is ChEMBL document CHEMBL1961873, “Compounds: GSK PKIS; Assays: Nanosyn kinase panel” (2012).

Test [1] addresses T1, Serine/threonine-protein kinase Nek9 (Homo sapiens) (UniProt Q8TD19).
T1 sequence (whole entry): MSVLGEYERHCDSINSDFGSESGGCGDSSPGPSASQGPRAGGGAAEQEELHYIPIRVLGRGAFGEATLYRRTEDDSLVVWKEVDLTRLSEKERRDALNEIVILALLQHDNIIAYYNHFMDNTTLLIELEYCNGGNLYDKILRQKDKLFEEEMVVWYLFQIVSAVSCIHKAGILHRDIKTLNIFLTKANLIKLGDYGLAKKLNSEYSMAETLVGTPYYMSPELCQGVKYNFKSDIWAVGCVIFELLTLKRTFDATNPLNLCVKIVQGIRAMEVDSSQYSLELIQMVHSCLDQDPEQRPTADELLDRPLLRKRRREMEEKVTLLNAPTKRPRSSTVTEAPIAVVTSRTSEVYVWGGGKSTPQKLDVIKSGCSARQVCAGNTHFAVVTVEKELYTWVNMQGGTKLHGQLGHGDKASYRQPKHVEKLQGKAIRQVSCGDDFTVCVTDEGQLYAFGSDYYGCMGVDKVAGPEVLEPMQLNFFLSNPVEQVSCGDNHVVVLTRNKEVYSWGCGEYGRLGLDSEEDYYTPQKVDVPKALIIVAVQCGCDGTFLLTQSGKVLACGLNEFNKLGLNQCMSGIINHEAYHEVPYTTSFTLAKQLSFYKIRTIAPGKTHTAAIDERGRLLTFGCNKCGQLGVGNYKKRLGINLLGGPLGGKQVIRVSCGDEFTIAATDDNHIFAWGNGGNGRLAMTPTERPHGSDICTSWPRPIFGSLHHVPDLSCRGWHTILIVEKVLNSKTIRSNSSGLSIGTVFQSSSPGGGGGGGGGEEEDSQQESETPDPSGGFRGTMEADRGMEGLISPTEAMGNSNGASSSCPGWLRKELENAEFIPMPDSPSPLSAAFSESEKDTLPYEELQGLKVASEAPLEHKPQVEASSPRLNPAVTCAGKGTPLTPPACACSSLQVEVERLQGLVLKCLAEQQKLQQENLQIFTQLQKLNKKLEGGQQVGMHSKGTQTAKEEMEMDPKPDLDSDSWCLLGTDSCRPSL
The settings on record: at 1 µM.

Test [2] has as its target Serine/threonine-protein kinase PLK1 (Homo sapiens) (UniProt P53350). The settings on record: at 0.1 µM.
Test [3] has the same target. The settings on record: at 1 µM.
The target of test [4] is T2, Dual specificity protein kinase TTK (Homo sapiens) (UniProt P33981).
T2 sequence (whole entry): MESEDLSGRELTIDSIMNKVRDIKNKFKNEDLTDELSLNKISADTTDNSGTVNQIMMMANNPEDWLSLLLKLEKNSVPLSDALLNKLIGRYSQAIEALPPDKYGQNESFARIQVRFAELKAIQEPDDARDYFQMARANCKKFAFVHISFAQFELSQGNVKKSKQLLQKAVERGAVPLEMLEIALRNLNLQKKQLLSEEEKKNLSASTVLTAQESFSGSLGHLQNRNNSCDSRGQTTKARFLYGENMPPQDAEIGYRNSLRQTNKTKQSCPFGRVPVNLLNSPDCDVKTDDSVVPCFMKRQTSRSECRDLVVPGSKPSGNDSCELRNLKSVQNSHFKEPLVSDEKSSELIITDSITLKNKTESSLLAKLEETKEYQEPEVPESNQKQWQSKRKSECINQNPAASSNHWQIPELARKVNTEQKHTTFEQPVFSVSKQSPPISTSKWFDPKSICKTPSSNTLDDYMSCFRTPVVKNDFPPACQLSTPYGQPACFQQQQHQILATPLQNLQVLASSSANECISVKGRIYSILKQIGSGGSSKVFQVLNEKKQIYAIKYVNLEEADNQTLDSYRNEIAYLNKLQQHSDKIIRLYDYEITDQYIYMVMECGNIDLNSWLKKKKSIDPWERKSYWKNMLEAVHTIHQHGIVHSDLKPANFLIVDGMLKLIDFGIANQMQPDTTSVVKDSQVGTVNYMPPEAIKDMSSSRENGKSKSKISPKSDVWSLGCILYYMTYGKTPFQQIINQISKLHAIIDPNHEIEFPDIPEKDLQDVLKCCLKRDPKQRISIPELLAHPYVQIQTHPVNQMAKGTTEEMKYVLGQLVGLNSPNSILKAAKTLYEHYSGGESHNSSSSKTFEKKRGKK
The settings on record: at 0.1 µM.

The test system of test [5] is T3, Receptor-type tyrosine-protein kinase FLT3 (Homo sapiens), P36888 [D835Y].
T3 sequence (whole entry): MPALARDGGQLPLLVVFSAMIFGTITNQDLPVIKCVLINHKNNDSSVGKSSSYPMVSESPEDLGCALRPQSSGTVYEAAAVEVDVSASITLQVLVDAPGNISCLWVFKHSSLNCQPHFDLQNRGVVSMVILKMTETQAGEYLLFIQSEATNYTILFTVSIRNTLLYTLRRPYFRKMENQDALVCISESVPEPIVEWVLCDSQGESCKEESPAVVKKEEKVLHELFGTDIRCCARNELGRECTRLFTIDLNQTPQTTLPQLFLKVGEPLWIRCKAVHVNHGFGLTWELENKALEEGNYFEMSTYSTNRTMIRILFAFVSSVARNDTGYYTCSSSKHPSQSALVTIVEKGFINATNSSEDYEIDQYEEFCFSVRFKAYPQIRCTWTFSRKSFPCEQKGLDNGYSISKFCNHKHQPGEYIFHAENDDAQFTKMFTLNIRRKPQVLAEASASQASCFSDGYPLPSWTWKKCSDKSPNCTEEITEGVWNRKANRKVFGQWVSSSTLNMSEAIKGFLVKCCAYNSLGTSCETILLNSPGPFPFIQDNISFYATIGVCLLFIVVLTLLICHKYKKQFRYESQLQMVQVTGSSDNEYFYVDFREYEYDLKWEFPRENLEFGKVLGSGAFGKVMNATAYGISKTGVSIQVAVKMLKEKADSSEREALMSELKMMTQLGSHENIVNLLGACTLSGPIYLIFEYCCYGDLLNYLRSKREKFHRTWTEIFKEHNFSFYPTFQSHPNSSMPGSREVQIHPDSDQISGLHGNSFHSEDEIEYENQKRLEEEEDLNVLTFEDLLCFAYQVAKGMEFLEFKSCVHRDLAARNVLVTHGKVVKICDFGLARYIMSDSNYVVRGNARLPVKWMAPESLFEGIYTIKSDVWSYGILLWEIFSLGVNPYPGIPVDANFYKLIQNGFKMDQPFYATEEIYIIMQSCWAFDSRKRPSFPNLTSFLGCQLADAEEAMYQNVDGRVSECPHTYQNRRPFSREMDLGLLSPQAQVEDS
The settings on record: at 1 µM.

Test [6] has as its target Vascular endothelial growth factor receptor 3 (Homo sapiens) (UniProt P35916). The settings on record: at 0.1 µM.
Test [7] shares this target. The settings on record: at 1 µM.
The target in test [8] is Macrophage colony-stimulating factor 1 receptor (Homo sapiens) (UniProt P07333). The settings on record: at 0.1 µM.
Chain of Macrophage colony-stimulating factor 1 receptor (Homo sapiens) (P07333 whole entry): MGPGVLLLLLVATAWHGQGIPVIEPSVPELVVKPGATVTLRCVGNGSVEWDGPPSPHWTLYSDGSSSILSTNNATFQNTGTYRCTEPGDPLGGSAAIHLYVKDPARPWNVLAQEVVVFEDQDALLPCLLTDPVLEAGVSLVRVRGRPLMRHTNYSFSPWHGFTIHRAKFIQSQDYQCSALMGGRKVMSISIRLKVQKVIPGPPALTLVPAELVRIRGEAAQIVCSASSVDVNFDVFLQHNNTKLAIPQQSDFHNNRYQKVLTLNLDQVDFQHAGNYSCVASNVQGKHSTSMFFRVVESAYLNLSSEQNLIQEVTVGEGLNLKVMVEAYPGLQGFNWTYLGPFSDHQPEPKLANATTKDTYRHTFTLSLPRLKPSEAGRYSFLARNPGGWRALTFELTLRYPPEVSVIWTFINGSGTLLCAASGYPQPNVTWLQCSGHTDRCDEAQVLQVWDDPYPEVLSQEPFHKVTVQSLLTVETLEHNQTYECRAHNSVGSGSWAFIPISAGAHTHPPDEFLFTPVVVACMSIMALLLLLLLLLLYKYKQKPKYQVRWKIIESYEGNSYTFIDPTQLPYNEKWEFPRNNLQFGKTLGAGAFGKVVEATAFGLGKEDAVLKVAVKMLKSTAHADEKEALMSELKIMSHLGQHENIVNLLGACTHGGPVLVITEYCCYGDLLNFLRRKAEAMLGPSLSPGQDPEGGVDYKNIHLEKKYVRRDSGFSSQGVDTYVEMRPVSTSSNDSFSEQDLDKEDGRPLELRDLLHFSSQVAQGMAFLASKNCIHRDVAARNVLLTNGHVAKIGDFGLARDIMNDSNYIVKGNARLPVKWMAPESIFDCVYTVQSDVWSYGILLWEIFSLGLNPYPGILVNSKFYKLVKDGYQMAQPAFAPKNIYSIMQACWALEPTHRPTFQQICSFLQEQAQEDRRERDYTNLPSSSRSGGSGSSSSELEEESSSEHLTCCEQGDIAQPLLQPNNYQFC
For test [9] the target is unchanged. The settings on record: at 1 µM.
Test [10] concerns the target Tyrosine-protein kinase Fyn (Homo sapiens) (UniProt P06241). The settings on record: at 0.1 µM.

Molecules are shown by their SMILES.

Chain of Tyrosine-protein kinase Fyn (Homo sapiens) (P06241 2-537 limits assumed): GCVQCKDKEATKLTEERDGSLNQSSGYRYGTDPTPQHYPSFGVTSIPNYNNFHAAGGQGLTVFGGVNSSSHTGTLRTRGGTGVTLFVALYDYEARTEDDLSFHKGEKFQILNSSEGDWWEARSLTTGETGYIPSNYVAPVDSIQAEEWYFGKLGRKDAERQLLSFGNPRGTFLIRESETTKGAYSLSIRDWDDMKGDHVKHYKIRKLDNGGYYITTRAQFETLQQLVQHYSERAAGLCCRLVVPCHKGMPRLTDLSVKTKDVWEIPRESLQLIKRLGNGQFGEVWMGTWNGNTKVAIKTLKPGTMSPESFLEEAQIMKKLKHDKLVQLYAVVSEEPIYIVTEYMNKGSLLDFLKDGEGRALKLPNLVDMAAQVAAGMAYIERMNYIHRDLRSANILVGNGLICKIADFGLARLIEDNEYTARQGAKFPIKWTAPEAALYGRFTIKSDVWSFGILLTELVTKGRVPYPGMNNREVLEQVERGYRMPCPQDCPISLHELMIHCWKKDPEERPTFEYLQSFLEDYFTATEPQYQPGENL
Chain of Vascular endothelial growth factor receptor 3 (Homo sapiens) (P35916 whole entry): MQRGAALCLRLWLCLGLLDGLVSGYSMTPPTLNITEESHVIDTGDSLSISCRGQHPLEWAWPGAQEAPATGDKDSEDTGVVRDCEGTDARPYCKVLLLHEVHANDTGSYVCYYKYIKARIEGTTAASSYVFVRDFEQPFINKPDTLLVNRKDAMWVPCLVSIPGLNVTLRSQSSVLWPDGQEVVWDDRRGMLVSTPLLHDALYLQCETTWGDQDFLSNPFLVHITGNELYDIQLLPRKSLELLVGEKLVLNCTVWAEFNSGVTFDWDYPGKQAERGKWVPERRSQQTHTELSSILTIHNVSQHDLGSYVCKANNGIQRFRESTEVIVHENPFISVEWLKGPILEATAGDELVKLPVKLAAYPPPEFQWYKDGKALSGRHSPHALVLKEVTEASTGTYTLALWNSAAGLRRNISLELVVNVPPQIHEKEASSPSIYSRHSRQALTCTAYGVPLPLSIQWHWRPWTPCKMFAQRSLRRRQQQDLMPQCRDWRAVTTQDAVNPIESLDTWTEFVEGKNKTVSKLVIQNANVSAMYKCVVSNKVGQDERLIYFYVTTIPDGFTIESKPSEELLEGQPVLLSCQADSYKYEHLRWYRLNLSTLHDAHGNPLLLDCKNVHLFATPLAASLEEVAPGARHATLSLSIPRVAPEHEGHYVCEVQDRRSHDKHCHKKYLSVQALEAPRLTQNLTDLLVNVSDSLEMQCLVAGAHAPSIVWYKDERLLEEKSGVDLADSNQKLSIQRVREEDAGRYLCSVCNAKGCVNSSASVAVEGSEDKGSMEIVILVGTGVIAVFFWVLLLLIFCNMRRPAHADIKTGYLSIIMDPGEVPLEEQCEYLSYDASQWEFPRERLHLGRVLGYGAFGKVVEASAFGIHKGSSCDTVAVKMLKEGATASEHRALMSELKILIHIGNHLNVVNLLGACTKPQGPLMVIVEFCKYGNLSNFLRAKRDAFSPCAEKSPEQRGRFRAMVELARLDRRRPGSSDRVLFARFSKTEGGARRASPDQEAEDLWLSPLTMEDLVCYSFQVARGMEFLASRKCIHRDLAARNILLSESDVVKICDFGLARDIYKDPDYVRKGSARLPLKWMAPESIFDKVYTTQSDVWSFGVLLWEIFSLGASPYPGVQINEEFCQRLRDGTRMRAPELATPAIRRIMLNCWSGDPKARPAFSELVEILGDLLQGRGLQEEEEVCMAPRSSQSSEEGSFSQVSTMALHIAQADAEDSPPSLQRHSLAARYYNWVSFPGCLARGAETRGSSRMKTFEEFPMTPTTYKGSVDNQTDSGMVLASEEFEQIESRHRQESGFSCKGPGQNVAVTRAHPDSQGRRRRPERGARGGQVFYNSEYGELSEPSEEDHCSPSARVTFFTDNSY
Chain of Serine/threonine-protein kinase PLK1 (Homo sapiens) (P53350 whole entry): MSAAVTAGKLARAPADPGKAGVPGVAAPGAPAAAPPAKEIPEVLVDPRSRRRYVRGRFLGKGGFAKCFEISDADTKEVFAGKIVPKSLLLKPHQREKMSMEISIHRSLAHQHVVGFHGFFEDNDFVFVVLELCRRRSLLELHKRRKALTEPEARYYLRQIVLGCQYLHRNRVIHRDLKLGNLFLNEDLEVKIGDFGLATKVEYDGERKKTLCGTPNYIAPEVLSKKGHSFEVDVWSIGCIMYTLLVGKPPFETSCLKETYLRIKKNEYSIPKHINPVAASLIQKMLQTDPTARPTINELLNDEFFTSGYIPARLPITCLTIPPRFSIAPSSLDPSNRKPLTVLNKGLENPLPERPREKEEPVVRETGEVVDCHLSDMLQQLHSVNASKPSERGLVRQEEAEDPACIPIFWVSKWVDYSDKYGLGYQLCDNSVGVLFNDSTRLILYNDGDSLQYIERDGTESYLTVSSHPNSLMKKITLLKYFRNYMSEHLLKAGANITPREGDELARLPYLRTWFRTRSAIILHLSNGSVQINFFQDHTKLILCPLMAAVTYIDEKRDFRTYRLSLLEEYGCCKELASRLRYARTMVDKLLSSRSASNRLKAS

`FC(F)(F)c1cccc(-c2nn3ncccc3c2-c2ccnc(Nc3ccc4c(c3)OCCO4)n2)c1`: the inhibition amounted to 1.67% in test [1]; 1.26% in test [2]; 0.65% in test [3]; 6.38% in [4]; 3.11% in test [5]; 3.34% in [6]. The inhibition in [7] came to 18.5%; in test [8], 1.23%; in test [9], 7.02%; in test [10], 7.47%.

In the case of `CCn1cc(-c2ccnc3[nH]ccc23)c(-c2cccc(NC(=O)Nc3ccc(OCc4ccccc4)cc3)c2)n1`, the inhibition in test [1] was 1.16%; in test [2], -0.45%; in test [3], -0.98%; in test [4], 7.9%; in test [5], 0.68%; in test [6] it was -0.45%. Besides, the inhibition is -0.67% in [7], -7.9% in test [8], 0.27% in [9] and 0.67% in test [10].

`COc1ccc2[nH]c3c4[nH]c5ccc(OC)cc5c4c4c(c3c2c1)C(=O)NC4=O`: the inhibition in test [1] was determined as 2.1%; in test [2], 3.01%; in [3] it was 9.29%; in [4] it was 15.5%; in test [5], 92.7%; in test [6], 18.5%. For the same molecule, the inhibition in [7] was 63.5%; in test [8] it was 12.9%; in test [9], 50.9%; in [10], 3.62%.

Take `CN1CCC(n2cnc(-c3ccc(F)cc3)c2-c2ccnc(N)n2)CC1`: the inhibition came to 11.4% in test [1]; 2.4% in test [2]; 0.91% in [3]; 5.14% in [4]; 1.95% in test [5]; 1.56% in test [6]. For the same molecule, the inhibition in [7] worked out at 2.31%; in [8], 2.19%; in [9], 6.29%; in test [10], 0.4%.

`O=C(O[C@H]1CN[C@H](C#Cc2cc3ncnc(Nc4ccc(Cc5ccccc5)cc4)c3s2)C1)N1CCOCC1`: the inhibition in [1] is 7.49%; in test [2], 1.59%; in [3] it was 1.47%; in [4], 3.54%; in [5], -0.77%; in test [6] it was -2.62%. The inhibition was 4.62% in test [7], -3.48% in test [8], 3.66% in test [9] and -0.06% in test [10].

In the case of `CCCN(CCS(C)(=O)=O)Cc1ccc(-c2ccc3ncnc(Nc4ccc(OCc5cccc(F)c5)c(Cl)c4)c3c2)o1`, the inhibition was 4.13% in test [1]; 1.28% in test [2]; 1.62% in test [3]; 2.14% in test [4]; 0.99% in [5]; -1.86% in test [6]. For the same molecule, the inhibition is -0.27% in test [7], 0.78% in test [8], 1% in test [9] and 1.13% in test [10].

In the case of `NS(=O)(=O)c1ccc(N/N=C2\C(=O)Nc3ccc4ncccc4c32)cc1`, the inhibition in [1] amounted to 41%; in [2], 2.36%; in [3], 2.5%; in [4], 61.2%; in test [5], 80.4%; in [6], 43.9%. In addition, the inhibition in test [7] was determined as 86%; in test [8], 34.8%; in test [9], 79.3%; in test [10], 8.75%.

On to `COc1cc2ncn(-c3cc(OCc4ccccc4C(F)(F)F)c(C(=O)N(C)C)s3)c2cc1OC`, for which the inhibition in test [1] came out at 3.25%; in test [2], 3.97%; in test [3], 3.34%; in [4], 4.69%; in test [5], 1.1%; in [6] it was 0.79%. The inhibition in test [7] is 15.2%; in test [8] it was 4.5%; in [9] it was 3.31%; in test [10], 1.31%.
